In PubChem BioAssay AID434955 (Southern Research Specialized Biocontainment Screening …, 2010) one finds inhibition data, which are given here for 40 molecules.

This test is described as follows: beta-lactam sensitization of Mtb H37Rv, H37Rv (AID 434955).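 Note: growth measured after seven days incubation then overnight dye step; 0% = bacteria only wells and 100% = bacteria with antibiotic.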 Conditions: M. tuberculosis H37Rv growth with meropenem, percent inhibition, at 25 µM.
Setting [1] is: measured here: primary screen without meropenem.

Molecules are shown by their SMILES. Values joined by “and” are separate entries in the source; they are usually repeats but may differ in a detail not shown here. Equal entries are not always repeated. Among all 330,000 compounds or so, about 880 (0.27%) were called active. Another 1% or so got no clear call; they are omitted. The rule behind the calls is not given here. A selection follows.

In the case of `O=C(CCc1nc(-c2ccccc2)no1)Nc1cccc(C(=O)NC2CC2)c1`, the inhibition runs as follows: (stronger effect = higher value) 1.26% (inactive); under setting [1], 4.5%.

On to `COc1ccc(/C=N/n2c(C)cc(C)cc2=O)cc1`, for which the inhibition reads like this: (stronger effect = higher value) 3.19% (inactive); under setting [1], -1.76%.

As to `COC(=O)c1ccc(NS(=O)(=O)c2cc3c4c(c2)C(C)C(=O)N4CCC3)cc1` (stereo not given), the inhibition runs as follows: (stronger effect = higher value) -8.75% (inactive); under setting [1], -4.77%.

For the molecule `CCC1CO/C(=C(\C(=C(Cl)Cl)N2CCOCC2)[N+](=O)[O-])N1` (stereo not given), the inhibition by setting is: (stronger effect = higher value) -17.5% (inactive); under setting [1], -10.3%.

Take `CCOC(=O)N1CCN(C(=O)C2CCN(S(C)(=O)=O)CC2)CC1`: the inhibition is 2.13% (inactive) (stronger effect = higher value) and -5.28% under setting [1].

As for `O=c1[nH]c(=O)n(Cc2ccco2)c2c1C(C(F)(F)F)(C(F)(F)F)N=C(c1ccco1)N2`, the inhibition reads like this: (stronger effect = higher value) -12.9% (inactive); under setting [1], -21.1%.

As for `O=c1c2ccccc2ncn1CCCCOc1ccccc1F`, the inhibition is, setting by setting: (stronger effect = higher value) -1.85% (inactive); under setting [1], 11.4%.

As to `Cn1nc(C(F)(F)F)cc1C(=O)O`, the inhibition is -2.73% (inactive) (stronger effect = higher value) and 4.91% under setting [1].

As to `O=C1CC2(CCCC2)Oc2ccc(Cl)cc21`, the inhibition reads like this: (stronger effect = higher value) -2.7% (inactive); under setting [1], -12.8%.

Take `COc1ccc(C2C(C(C)=O)=C(O)C(=O)N2c2nccs2)cc1` (stereo not given): the inhibition is, setting by setting: (stronger effect = higher value) -8% (inactive); under setting [1], -1.43%.

On to `NC(=O)COC(=O)c1sc2cc(F)ccc2c1Cl`, for which the inhibition runs as follows: (stronger effect = higher value) 40.4% (inactive); under setting [1], 37.9%.

As to `O=C(NC(Cc1ccccc1)C(=O)O)/C(=C\c1ccccc1)NC(=O)c1ccco1` (stereo not given), the inhibition is, setting by setting: (stronger effect = higher value) -13.2% (inactive); under setting [1], -12.5%.

Take `CN1CCc2nc(SC(C(=O)O)c3ccccc3)c(C#N)c(-c3cccs3)c2C1` (stereo not given): the inhibition reads like this: (stronger effect = higher value) -5.45% (inactive); under setting [1], -0.72%.

In the case of `CCOc1cc(C)ccc1OCc1nnc(SCC(=O)Nc2cccc(C(=O)O)c2)n1-c1ccccc1`, the inhibition by setting is: (stronger effect = higher value) -1.64% (inactive); under setting [1], -0.86%.

As for `CCOC(=O)c1ccc(NC(=O)C2CC(=O)N(c3ccc4c(c3)OCCO4)C2)cc1` (stereo not given), the inhibition (stronger effect = higher value) is -4.22% (inactive) and the inhibition under setting [1] came out at 4.56%.

Turning to `O=C(c1ccc(F)cc1)n1c(=S)nc2ccccn21`, the inhibition was -3.39% (inactive) (stronger effect = higher value) and -1.53% under setting [1].

As to `CN1CCN(NC(=O)Nc2ccc(Br)cc2)CC1`, the inhibition was 5.75% (inactive) (stronger effect = higher value) and 6.69% under setting [1].

For `CC(=O)C1=C(C)NC(=O)NC1c1ccc2c(c1)OCO2` (stereo not given), the inhibition reads like this: (stronger effect = higher value) -1.59% (inactive); under setting [1], 7.05%.

Turning to `COc1ccc(NC2CCCN(C(=O)c3ccncc3)C2)cc1` (stereo not given), the inhibition by setting is: (stronger effect = higher value) -5.62% (inactive); under setting [1], 1.6%.

As for `Cc1cc(C)cc(N(CCC#N)C(=O)CN2C(=O)NC3(CCCC3)C2=O)c1`, the inhibition is, setting by setting: (stronger effect = higher value) -5.09% (inactive); under setting [1], -6.67%.

Consider `CC(C)N1CCC(NC(=O)Nc2ccccc2)CC1`, for which the inhibition (stronger effect = higher value) is -9.18% (inactive) and the inhibition under setting [1] was -1.81%.

Regarding `Cc1ccc(NS(=O)(=O)c2ccc(-c3coc(C)n3)cc2)c(C)c1`, the inhibition reads like this: (stronger effect = higher value) -2.05% (inactive); under setting [1], 3.59%.

Consider `COc1ccc(C(=O)NC(C)Cn2nc(C)cc2C)cc1OC1CCN(C(C)=O)CC1` (stereo not given), for which the inhibition is -1.95% (inactive) (stronger effect = higher value) and -5.6% under setting [1].

Turning to `COCCCNC(=O)Cc1ccc(-n2c(C)nc3cccnc32)cc1`, the inhibition (stronger effect = higher value) is -2.02% (inactive) and the inhibition under setting [1] was -1.03%.

Turning to `O=C(NCCC1=CCCCC1)c1ccc(-n2cncn2)cc1`, the inhibition was 3.02% (inactive) (stronger effect = higher value) and 10.8% under setting [1].

`CC1CCN(S(=O)(=O)c2ccc(NC(=O)C3CC(=O)N(c4ccccc4)C3)cc2)CC1` (stereo not given): the inhibition is, setting by setting: (stronger effect = higher value) 1.58% (inactive); under setting [1], 6.16%.

As for `COc1ccc(OC)c(NC(=O)c2cccc(S(=O)(=O)N3CCN(C(C)=O)CC3)c2)c1`, the inhibition is 1.25% (inactive) (stronger effect = higher value) and 1.6% under setting [1].

For the molecule `CCc1nn(CCCN2CCN(c3cccc(Cl)c3)CC2)c(=O)n1CCOc1ccccc1`, the inhibition runs as follows: (stronger effect = higher value) -2.61% (inactive) and 5.29% (inactive); under setting [1], 51.1% and 50%.

For `COc1ccc(C)c(Cn2c(-c3nonc3N)nc3ccccc32)c1`, the inhibition (stronger effect = higher value) is -3.23% (inactive) and the inhibition under setting [1] is -5.86%.

In the case of `C=CCSc1ccc(S(=O)(=O)N2CCN(C)CC2)cn1`, the inhibition is -0.58% (inactive) (stronger effect = higher value) and 5.36% under setting [1].

Take `Cc1ccc(C(=O)NN(CCC#N)C2=NS(=O)(=O)c3ccccc32)cc1`: the inhibition (stronger effect = higher value) is -5.01% (inactive) and the inhibition under setting [1] was -4.15%.

In the case of `CC(NC(=S)NC1CCCCC1)C(c1ccccc1)N1CCOCC1` (stereo not given), the inhibition is -1.18% (inactive) (stronger effect = higher value) and -9.18% under setting [1].

Take `COC(=O)N/N=C/c1c[n+]([O-])c2ccccc2[n+]1[O-]`: the inhibition (stronger effect = higher value) was 99.7% (inactive) and the inhibition under setting [1] is 100%.

Consider `Nn1c(SCC(=O)NC2CCCc3ccccc32)nnc1C1CC1` (stereo not given), for which the inhibition (stronger effect = higher value) is -6.27% (inactive) and the inhibition under setting [1] was -8.89%.

In the case of `Cn1nnnc1-c1cc(Cl)cc(Cl)c1`, the inhibition is, setting by setting: (stronger effect = higher value) -6.9% (inactive); under setting [1], -5.1%.

As to `FC(F)(F)COc1nc(N2CCCCC2)nc(N2CCNCC2)n1`, the inhibition reads like this: (stronger effect = higher value) -3.65% (inactive); under setting [1], -3.73%.

Consider `Cc1ccc(S(=O)(=O)N(C)c2ccc(OCC(=O)OCc3ccc(C#N)cc3)cc2)cc1`, for which the inhibition runs as follows: (stronger effect = higher value) 94.4% (inactive); under setting [1], 93.2%.

For the molecule `O=C(c1cc(-c2ccc(Cl)cc2)on1)N1CCN(c2ccccc2)CC1`, the inhibition by setting is: (stronger effect = higher value) 4.32% (inactive); under setting [1], 0.26%.

Consider `Nc1c(N(CCO)C(=O)C2CCCCC2)c(=O)[nH]c(=O)n1Cc1ccccc1`, for which the inhibition runs as follows: (stronger effect = higher value) 1.76% (inactive); under setting [1], -2.9%.

With `Cc1ccc(N2CC(C(=O)Nc3cc(Cl)ccc3-n3cncn3)CC2=O)cc1` (stereo not given), the inhibition reads like this: (stronger effect = higher value) -7.41% (inactive); under setting [1], 3.62%.

In general, inhibition refers to the relative decrease from the control value, in per cent.
